Assay outcomes deposited in PubChem by The Scripps Research Institute Molecular Screening Center.
An excerpt weighted towards active compounds, which were near 4.8% of everything screened.
hcDAF12 agonist – H. contortus DAF-12 nuclear receptor activators, primary screen, cell-based, luminescence, HEK293, lit1-tk-luc reporter | HEK293 hcDAF-12 lit1-tk-luc reporter; 0% DMSO, 100% Δ7-dafachronic acid | activation, % at 6.8 µM | 1.4% of 370,000 active | AID 652067, 2013;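 active = activation above the mean of all tested compounds plus 3 SD, cut at about 5.5% in these data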;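 also: 100% = response to 3 µM Δ7-dafachronic acid high control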
hgDAF-12 ag – H. glycines DAF-12 receptor agonists, primary screen, cell-based, luminescence, HEK293, GAL4 fusion, UAS-luciferase; 1.8% of 370,000 active; HEK293 GAL4-hgDAF12 UAS-luciferase reporter, agonist luminescence; normalized to butyrate control; Nuclear hormone receptor DAF-12 (Heterodera glycines), GAL4 fusion; activation, % at 6.8 µM;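 active = activation above a cutoff set at the mean of all screened compounds plus 3 SD, cut at about 10% in these data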;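 also: 0% = DMSO wells and 100% = sodium butyrate wells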
ssDAF12 agonist – S. stercoralis DAF-12 nuclear receptor activators, primary screen, cell-based, luminescence, HEK293, GRIP1 co-expression, lit1-tk-luc. Nuclear hormone receptor DAF-12 (Strongyloides stercoralis). HEK293 ssDAF-12/GRIP1 lit1-tk-luc reporter; % of 3 µM dafachronic acid response. activation, % at 6.8 µM. 1% of 370,000 active;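 active = activation above the mean over all tested compounds plus 3 SD, cut at about 0.9% in these data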;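 also: 0% = DMSO-only wells and 100% = 3 µM delta7-dafachronic acid wells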
DAX1 inh-1 – DAX1 (NR0B1) inhibitors, primary screen, cell-based, HEK293, Gal4-DAX1, luciferase luminescence | 0.99% of 340,000 active | Nuclear receptor subfamily 0 group B member 1 (Homo sapiens), P51843 | inhibition, % at 6.75 µM | HEK293 Gal4-DAX1 luciferase reporter;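 active = inhibition above the mean over all tested compounds plus 3 SD, cut at about 4.2% in these data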;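 also: 0% = DAX1-transfected cells with DMSO and 100% = empty-vector control cells with DMSO; inhibition shows as a rise in luminescence from relieved DAX1 repression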
Target sequence (P51843 207-470 limits assumed): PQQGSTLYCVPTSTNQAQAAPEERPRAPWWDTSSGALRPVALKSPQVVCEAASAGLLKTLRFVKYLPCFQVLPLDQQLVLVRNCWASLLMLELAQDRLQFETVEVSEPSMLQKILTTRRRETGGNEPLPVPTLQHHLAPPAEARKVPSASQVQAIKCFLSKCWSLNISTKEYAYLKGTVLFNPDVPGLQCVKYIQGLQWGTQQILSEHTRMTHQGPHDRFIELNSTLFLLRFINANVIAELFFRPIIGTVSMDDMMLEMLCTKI
DAX1 inh-2 – DAX1 (NR0B1) inhibitors on StAR promoter, primary screen, cell-based, luminescence, SF-1 (NR5A1), full-length DAX-1. inhibition, % at 6.8 µM. HEK293T StAR-luciferase reporter, SF-1/DAX-1 repression relief. 1.1% of 370,000 active;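 active = inhibition above the mean over all tested compounds plus 3 SD, cut at about 3.6% in these data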;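 also: 0% = DAX-1 cells with DMSO and 100% = cells lacking DAX-1 with DMSO; higher inhibition means more luminescence from relief of DAX-1 repression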
SMARCA2 act – SMARCA2 (BRM) function activators, primary screen, cell-based, luminescence, high throughput; activation, % at 9.1 µM; MG213 cells, MMTV-luciferase reporter, dexamethasone, overnight; AID 652017, 2013; 1% of 370,000 active; in the data active = activation above about 7.8%;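 also: 0% = vehicle wells and 100% = reference activator wells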
Numbers without * were called inactive; / = no result shown.

SMILES	hcDAF12 agonist	hgDAF-12 ag	ssDAF12 agonist	DAX1 inh-1	DAX1 inh-2	SMARCA2 act
Fc1ccc(-c2nnc(Cc3ccc(Cl)cc3)o2)cc1	-1	12*	-1	2	1	0
CN(C(=O)[C@@H](C1CC1)[C@@H](O)c1ccc(Cl)cc1)c1ccccc1	-2	1	-1	/	0	0
Nn1c(SCC(=O)N2c3ccccc3Sc3ccc(Cl)cc32)nnc1-c1cc(-c2ccc(F)cc2)n[nH]1	0	5	-2	/	-1	-6
N#Cc1nc(Cc2ccccc2)oc1N1CCCC1	-1	2	-1	6.2*	0	3
C/C(=N/NC(=O)CSc1nnc(-c2ccccc2)n1-c1ccc(Cl)cc1)c1cccc(O)c1	-1	7	0	/	-1	-1
O=C(NCC(=O)N1CCN(c2ccccc2)CC1)c1ccc(Cl)cc1	-2	-3	-1	4.9*	0	-2
CC[C@]12c3[nH]c4ccccc4c3CCN1C(=O)C(CC(=O)NCc1ccco1)C[C@@H]2C(=O)N1CCN(C(=O)c2ccco2)CC1 (stereo partly drawn)	0	-2	-1	5.8*	0	-2
Cc1cc(=O)[nH]c(SCC(=O)Nc2cccc(S(=O)(=O)N3CCOCC3)c2)n1	-2	0	-1	1	3.7*	-1
OCc1ccc2c(c1)c(-c1ccc3c(c1)OCCO3)c(-c1ccccc1)n2-c1ccccc1	2	-1	0	4.4*	0	-2
CCC(c1nc2ccccc2[nH]1)n1c(=O)c(-c2ccco2)nc2ccccc21 (stereo not drawn)	-2	0	-1	/	0	-2
CN(C)c1ccc2c(c1)C(=NO)c1ccccc1-2	/	/	/	4.4*	/	/
C(=C\c1ccccc1)/CSc1ccccn1	3	7	-1	4.4*	2	4
N#CCC1(O)C(=O)Nc2ccccc21 (stereo not drawn)	2	2	-1	/	1	2
CCOC(=O)C(NC(=O)Nc1ncccn1)(Oc1ccccc1)C(F)(F)F (stereo not drawn)	-1	4	-1	1	4.2*	-1
O=C(N/N=C/c1ccc2c(c1)OCO2)c1cccnc1	0	5	0	1	0	0
CC(=O)N1CCN(c2ccc(NC(=O)c3ccccc3)cc2)CC1	2	8	-1	5.8*	0	0
Cc1ccc2nc(/C(C#N)=C/c3ccc(O)c(O)c3)[nH]c2c1	-2	1	-1	2	0	3
CC1=C(C(=O)Nc2ccccn2)C(c2ccccc2Cl)NC(=S)N1 (stereo not drawn)	2	11*	-1	1	2	5
COc1ccc(C=C2Cc3ccccc3C2=O)cc1	1	11*	0	/	1	3
CC(C)C(=O)N1CC[C@H]2[C@H](CCCN2Cc2cc(F)cc(F)c2)C1	-1	8	-2	/	0	0
C[C@@H]1COc2cc(N3CCOCC3)ccc2S(=O)(=O)N1	0	0	-1	/	0	-5
COC(=O)c1cc2c(c3c4cc(C)ccc4n(S(=O)(=O)c4cccc(C)c4)c13)C(=O)N(Cc1ccc(N(C)C)cc1)C2	0	4	-1	/	-1	4
COc1ccc(-n2c(CN3CCN(C)CC3)nc3ccc([N+](=O)[O-])cc3c2=O)c(OC)c1	2	-3	0	0	0	1
C/C(=N\Nc1nc(C(C)(C)C)cs1)c1ccc(O)cc1	5.8*	0	0	-1	0	1
CCNc1nc(Cl)nc(NCCOc2ccc(C)cc2)n1	0	-1	-1	1	1	-2
SMILES	hcDAF12 agonist	hgDAF-12 ag	ssDAF12 agonist	DAX1 inh-1	DAX1 inh-2	SMARCA2 act
Cc1ccn(CCC(=O)NC2CC(C)(C)Cc3c2cnn3-c2ccccc2C)n1 (stereo not drawn)	3	2	-1	1	3.8*	-1
CN1CCCN(C(=O)C2CCCN(C(=O)c3ccc4c(c3)NC(=O)CS4)C2)CC1 (stereo not drawn)	1	-1	-1	/	0	2
Cn1cnc2ccc([N+](=O)[O-])cc2c1=O	1	0	0	1	0	2
O=C(O)CCCNC(=O)CCn1nnc2ccccc2c1=O	-1	0	-2	2	1	-1
O=C(NCc1cccc(Cl)c1)O[C@H]1CC[C@@]23CCCN2C(=O)CCC[C@H]3C1	0	-2	-2	/	/	/
CCN(CC)CCN1C(=O)C(=O)/C(=C(/O)c2ccc(OC)cc2)C1c1ccco1 (stereo not drawn)	0	1	-1	1	0	2
COc1ccc(C(=O)NC(=S)N2CCNC(=O)C2)cc1Br	2	0	-1	3	0	0
Cc1ccccc1C(=O)N(C)[C@H]1C[C@H]2c3[nH]c4c(-c5ccccc5)cccc4c3CCN2C(=O)[C@H]1[C@H](C)O	-2	-4	-1	/	0	-4
CC(C)C[C@@H]1COc2cccc(N3CCC[C@H]3CO)c2S(=O)(=O)N1	2	0	-1	/	3.6*	-3
CC(C)C[C@H]1COc2cc(N3CCCC3)ccc2S(=O)(=O)N1	-1	-2	-2	/	-1	-2
COc1cc(CNCCCCO)ccc1OCc1ccccc1F	1	11*	-1	0	1	0
COC(=O)CN1CCN(C(=O)c2csc3ccccc23)CC1	-2	1	-1	/	1	-4
CSc1nnc2c(n1)c(C)nn2-c1ccc(C)cc1	5	4	1.3*	2	0	-2
CN(C)CCCn1c(=O)n(CCc2ccccc2)c(=O)c2c3c(sc21)CCCCC3	-1	-1	-2	1	0	2
CC(C)N(CCn1cnc2c([nH]c3ccccc32)c1=O)C(C)C	6.1*	3	0	0	1	-1
OCCc1c[nH]c2ccccc12	1	-2	-2	4.5*	0	-1
